# Assay results taken from PubChem BioAssay (NCATS).
# Records with an inconclusive call do not appear. A call without a number means that no potency is given here. Values without a mark were called inactive. Activity calls are given as the source filed them. Unless noted, the call rests on the fitted dose curve; in most records, active means well fitted curve in the direction sought with a large enough effect; inconclusive means small, poorly fitted or top-dose-only effect, or another doubt; inactive means no such curve, though single readings can be large; an effect the other way counts as inactive or inconclusive.
# Assays:
# [1] = qHTS to identify inhibitors of the type 1 interferon - major histocompatibility complex class I in skeletal muscle: primary screen against the NCATS Pharmaceutical Collection (AID 1347407);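 further: luminescence of HiBiT knocked into endogenous HLA-B as interferon-induced MHC class I level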
# Outline: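 HLA-B HiBiT myoblasts, dexamethasone-free growth medium + 4 ng/ml IFN-b; compounds pinned 1 h after seeding, […] from 46 uM; 24 h, 37 C, 5% CO2; lytic HiBiT detection, 10 min RT, luminescence.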
# [2] = biological target: Protein phosphatase 1D (Homo sapiens) (UniProt O15297); assay: RapidFire Mass Spectrometry qHTS Assay for Modulators of WT P53-Induced Phosphatase 1 (WIP1) (AID 1347424); further: series mostly up to about 63 µM
# Chain of Protein phosphatase 1D (Homo sapiens) (O15297 whole entry, looked up): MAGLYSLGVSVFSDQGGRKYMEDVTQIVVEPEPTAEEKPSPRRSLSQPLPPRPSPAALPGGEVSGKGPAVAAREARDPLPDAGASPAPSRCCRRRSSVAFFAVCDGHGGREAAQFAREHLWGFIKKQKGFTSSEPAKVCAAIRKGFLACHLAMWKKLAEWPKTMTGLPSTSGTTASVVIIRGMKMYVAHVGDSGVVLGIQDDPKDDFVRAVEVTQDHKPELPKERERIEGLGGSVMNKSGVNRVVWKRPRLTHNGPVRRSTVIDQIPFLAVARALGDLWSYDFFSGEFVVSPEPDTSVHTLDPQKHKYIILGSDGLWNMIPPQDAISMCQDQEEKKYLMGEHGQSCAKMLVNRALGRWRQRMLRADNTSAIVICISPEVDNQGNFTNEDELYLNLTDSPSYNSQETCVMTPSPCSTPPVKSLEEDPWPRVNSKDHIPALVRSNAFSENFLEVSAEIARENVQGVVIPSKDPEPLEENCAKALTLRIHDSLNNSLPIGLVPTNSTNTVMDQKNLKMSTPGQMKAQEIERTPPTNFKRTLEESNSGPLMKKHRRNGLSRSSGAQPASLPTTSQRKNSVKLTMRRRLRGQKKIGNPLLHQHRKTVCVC
# Outline: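 RapidFire MS readout of dephosphorylated VEPPL-S-QETFS product, with 1 uM isotope-labelled peptide standard. Reaction: 10 nM WIP1, 2 uM phosphopeptide substrate, 5 min, room temperature, after 1 h compound preincubation; stopped with 0.5% formic acid.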
# [3] = Primary qHTS for inhibitors of La Crosse Virus (LACV) - induced cell death in SH-SY5Y cells (AID 1508616);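 further: top concentration of the series differs between compounds; higher means more rescue of cells from virus-induced death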
# Outline: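 Screening measures cell viability in LACV-infected SH-SY5Y cultures. Compound was added before virus (0.01 MOI), and ATP was detected by luminescence 6 days later.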
# [4] = biological target: Calcium and integrin-binding protein 1 (Homo sapiens) (UniProt Q99828); assay: Primary qHTS for Identification of Calcium Integrin Binding Protein 1 (CIB1) Competitor (AID 1508620);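 further: GST tagged CIB1 binding a fluorescein labelled alphaIIb integrin peptide tracer; top concentration of the series differs between compounds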
# Chain of Calcium and integrin-binding protein 1 (Homo sapiens) (Q99828 whole entry, looked up): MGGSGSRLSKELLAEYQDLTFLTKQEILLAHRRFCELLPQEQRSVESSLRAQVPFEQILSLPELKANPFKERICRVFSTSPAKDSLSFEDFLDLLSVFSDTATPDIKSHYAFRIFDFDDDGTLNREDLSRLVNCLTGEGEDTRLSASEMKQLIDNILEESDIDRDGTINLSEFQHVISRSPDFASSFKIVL
# Outline: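 Fluorescence polarization competition: GST-tagged CIB1 (1 uM final) preincubated with compound 15 min at room temperature, then FITC-labelled alphaIIb peptide (100 nM final) added. After 15 min at room temperature, polarization read at Ex 480/Em 540.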
# [5] = Primary qHTS for small molecule stabilizers of the endoplasmic reticulum resident proteome: Secreted ER Calcium Modulated Protein (SERCaMP) assay (AID 1508630)
# Outline: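 The SH-SY5Y reporter protocol was run at 3 concentrations up to 38.3 uM (primary) or 11 concentrations (follow-up): 16 h compound, 100 nM thapsigargin for 4 h, then extracellular luciferase luminescence.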
# [6] = A High-Content qHTS Against Drug Library for the Identification of Small Molecules that Inhibit DYT1 Early Onset Primary Dystonia-Associated Cell Pathology (AID 1645839; calls by dose curve; further: potency means the concentration at half of the fitted maximal effect)
# Outline: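 Cells were seeded and left for 24 h, then dosed with compound alongside tetracycline induction of mutant EGFP-TorsinA. They were incubated for 48 h, fixed in 4% paraformaldehyde, permeabilized and imaged for mislocalization (%pathology) and cell count.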
# [7] = biological target: Cytochrome P450 2D6 (Homo sapiens) (UniProt P10635); assay: Cytochrome P450 family 2 subfamily D member 6 (CYP2D6) small molecule antagonists: luciferase biochemical (cell-free) qHTS assay (AID 1645840; active means well fitted curve in the direction sought with a large enough effect in the repeat runs; an effect the other way counts as inactive or inconclusive; further: nearly all actives have a fitted effect of over 55% in size; further: potency means the concentration at half of the fitted maximal effect)
# Chain of Cytochrome P450 2D6 (Homo sapiens) (P10635 whole entry, looked up): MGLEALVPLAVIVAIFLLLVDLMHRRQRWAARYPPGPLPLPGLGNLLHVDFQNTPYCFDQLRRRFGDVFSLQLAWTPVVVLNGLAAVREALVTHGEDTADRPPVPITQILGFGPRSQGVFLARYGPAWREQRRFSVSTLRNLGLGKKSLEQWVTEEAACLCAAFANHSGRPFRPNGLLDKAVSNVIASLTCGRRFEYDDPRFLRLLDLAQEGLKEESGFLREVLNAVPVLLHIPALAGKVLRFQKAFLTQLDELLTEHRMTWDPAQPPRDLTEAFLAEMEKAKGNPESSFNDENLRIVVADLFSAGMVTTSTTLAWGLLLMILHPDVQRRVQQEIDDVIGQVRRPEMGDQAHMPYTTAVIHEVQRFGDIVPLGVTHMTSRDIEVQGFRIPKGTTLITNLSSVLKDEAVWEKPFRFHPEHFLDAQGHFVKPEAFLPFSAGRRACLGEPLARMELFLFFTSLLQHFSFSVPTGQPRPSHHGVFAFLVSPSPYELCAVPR
# Outline: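 P450-Glo CYP2D6 system: proluciferin substrate converted by enzyme to luciferin, read by luminescence proportional to activity. Enzyme-substrate mix with compound 10 min at room temperature, then NADPH regeneration 1 h before detection reagent.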
# [8] = biological target: Protein phosphatase 1D (Homo sapiens) (UniProt O15297); assay: Rhodamine-PBP qHTS Assay for Modulators of WT P53-Induced Phosphatase 1 (WIP1) (AID 1347425)
# Outline: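 Steps: enzyme with Rh-PBP sensor and compounds, room-temperature incubation of 1 hr, baseline read, addition of VEPPL-pS-QETFS (10 uM final), kinetic fluorescence reads at 525/598 nm. Activity equals final minus baseline signal.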
# [9] = qHTS to identify inhibitors of the type 1 interferon - major histocompatibility complex class I in skeletal muscle: primary screen against the NCATS Mechanism Interrogation Plate v5.0 (MIPE) Libary (AID 1347411); further: nearly all actives have a fitted effect of over 65% in size
# Outline: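 IFN-beta-driven (4 ng/ml) HLA-B-HiBit expression in CRISPR-tagged C25cl48 myoblasts; compounds 11-pt, 1:3, max 46 uM, 24 hr exposure; lytic NanoLuc complementation luminescence.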
# [10] = Confirmatory qHTS for small molecule stabilizers of the endoplasmic reticulum resident proteome: Secreted ER Calcium Modulated Protein (SERCaMP) assay (AID 1508628); further: potency means the concentration at half of the fitted maximal effect; nearly all actives have a fitted effect of over 40% in size
# Outline: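 GLuc-SERCaMP-expressing SH-SY5Y cells, pretreated 16 h with compound, are challenged with thapsigargin to empty ER calcium stores; after 4 h, coelenterazine is added directly to the medium and luminescence is imaged.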
# [11] = Cell Viability qHTS for small molecule stabilizers of the endoplasmic reticulum resident proteome (AID 1508629); settings: cell viability counter-screen, 100 nM thapsigargin for final 4 h;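 further: human SH-SY5Y neuroblastoma cells carrying the GLuc-SERCaMP reporter; compound exposure about 46 h in total before the viability read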
Compound,outcome [1],outcome [2],outcome [3],outcome [4],outcome [5],Potency [6],Potency [7],outcome [8],outcome [9],Potency [10],max response [11] [%]
Cn1c([N+](=O)[O-])cnc1COC(N)=O,inactive,inactive,inactive,inactive,inactive,inactive,inactive,,,,
COc1cc(C(=O)NCCCCCC(=O)O)cc(OC)c1OC,inactive,inactive,inactive,inactive,,inactive,inactive,,,,
CN1CC(=O)NC1=N,inactive,inactive,,inactive,,inactive,inactive,,,,
Cc1cc(OI)c(C(C)C)cc1-c1cc(C(C)C)c(OI)cc1C,,inactive,inactive,inactive,inactive,inactive,,inactive,,,
Cc1onc(-c2ccccc2)c1-c1ccc(S(N)(=O)=O)cc1,,inactive,inactive,inactive,inactive,inactive,,,inactive,,
O=C(O)/C=C/c1ccc(Cn2ccnc2)cc1,,inactive,inactive,inactive,,inactive,inactive,inactive,inactive,,
O=C(O)Cn1c(C(=O)Nc2nc(-c3ccccc3Cl)cs2)cc2ccccc21,inactive,,inactive,inactive,,,,,,,
O=C(NCCCN1CCOCC1)c1ccc(Cl)cc1,inactive,inactive,inactive,inactive,inactive,inactive,2.72 µM (active),,,,
COc1cc(O)cc(O)c1,inactive,inactive,inactive,inactive,inactive,inactive,inactive,,,,
COc1ccc(Cc2cnc(N)nc2N)cc1OC,inactive,inactive,inactive,inactive,,inactive,inactive,,,,
NNc1nnc(NN)c2ccccc12,inactive,inactive,inactive,inactive,,inactive,22.9 µM (active),,,,
O=C1c2cccc(O)c2C(=O)c2c(O)cccc21,inactive,inactive,inactive,,inactive,inactive,inactive,,,,
CC1(C)[C@@H](OC(=O)CCC(=O)O)CC[C@]2(C)[C@H]3C(=O)C=C4[C@@H]5C[C@@](C)(C(=O)O)CC[C@]5(C)CC[C@@]4(C)[C@]3(C)CC[C@@H]12,inactive,,inactive,,inactive,inactive,inactive,,,,
O=C(/C=C/c1ccc(O)c(O)c1)O[C@@H]1C[C@@](OC(=O)/C=C/c2ccc(O)c(O)c2)(C(=O)O)C[C@@H](O)[C@@H]1O,inactive,inactive,inactive,inactive,inactive,inactive,inactive,,,,
O=c1[nH]c(=O)c2ccccc2o1,,inactive,inactive,inactive,inactive,inactive,inactive,,,,
CO[C@@]1(NC(=O)C(C(=O)O)c2ccc(O)cc2)C(=O)N2C(C(=O)O)=C(CSc3nnnn3C)CO[C@@H]21 (some centres undefined),,inactive,inactive,inactive,,inactive,,,,,
O=C1CC[C@@H](C(=O)O)N1,,inactive,,,inactive,inactive,inactive,inactive,,,
O=C(NCC(O)CO)c1c(I)c(C(=O)NCC(O)CO)c(I)c(N(CCO)C(=O)CO)c1I (centres undefined),,inactive,inactive,inactive,inactive,inactive,inactive,inactive,,,
Cc1cccc(Nc2ccccc2C(=O)O)c1C,,inactive,,inactive,inactive,,inactive,inactive,,,
CCOc1ccc(C(=O)OCCN(CC)CC)cc1,,inactive,,inactive,inactive,inactive,2.72 µM (active),inactive,,,
O=C(O)c1cc(=O)c2ccccc2o1,,inactive,inactive,inactive,inactive,,inactive,inactive,,,
COC(=O)c1ccccc1C(=O)c1ccc(OCCN2CCCCC2)cc1,,inactive,inactive,inactive,inactive,inactive,11 µM (active),,,,
O=C(c1ccccc1)C(O)c1ccccc1 (centres undefined),,inactive,inactive,,inactive,inactive,inactive,inactive,,,
O=C(Cn1ccnc1[N+](=O)[O-])NCCO,,inactive,inactive,inactive,inactive,inactive,inactive,inactive,,,
CCOC(N)=O,,inactive,inactive,inactive,,inactive,inactive,inactive,,,
CC(N)CCCC(C)(C)O (centres undefined),,inactive,inactive,inactive,,,inactive,inactive,,,
CCCCOC(=O)c1ccc(N)cc1,,inactive,inactive,inactive,,,,,,,

Compound,outcome [1],outcome [2],outcome [3],outcome [4],outcome [5],Potency [6],Potency [7],outcome [8],outcome [9],Potency [10],max response [11] [%]
CC(=O)OCC(COC(C)=O)OC(C)=O,,inactive,inactive,inactive,inactive,inactive,inactive,inactive,,,
CC1(c2ccccc2)OC(C(=O)O)=CC1=O (centres undefined),,inactive,inactive,inactive,inactive,inactive,inactive,inactive,,,
Cc1cccc(C(=O)O)c1O,,inactive,inactive,inactive,inactive,inactive,inactive,inactive,,,
CCCOC(=O)c1ccc(N)cc1,,inactive,inactive,inactive,inactive,inactive,inactive,,,,
O=C(/C=C/c1ccccc1)OCc1ccccc1,,inactive,inactive,inactive,,inactive,inactive,inactive,,,
CN1C(C)(C)CCCC1(C)C,,inactive,inactive,inactive,inactive,inactive,3.89 µM (active),inactive,,,
CCCCCCCCCCC(CO)CCCCCCCC (centres undefined),,inactive,inactive,inactive,,inactive,inactive,inactive,,,
CCN1CC(CCN2CCOCC2)C(c2ccccc2)(c2ccccc2)C1=O (centres undefined),,inactive,,inactive,inactive,inactive,0.436 µM (active),inactive,,,
CCCCC1(COC(=O)CCC(=O)O)C(=O)N(c2ccccc2)N(c2ccccc2)C1=O,,inactive,inactive,inactive,inactive,inactive,,,,,
CCCCCCCCCCCCCCCCC(C(=O)O)C(O)(CC(=O)O)C(=O)O (centres undefined),,,inactive,inactive,inactive,7.94 µM (active),,inactive,,,
CCCCCC(N)=O,,inactive,inactive,inactive,inactive,inactive,inactive,inactive,,,
C[C@@H](c1ncncc1F)C(O)(Cn1cncn1)c1ccc(F)cc1F (some centres undefined),,inactive,inactive,inactive,inactive,inactive,inactive,inactive,,,
CCN(CC)S(=O)(=O)c1ccc(C(=O)O)cc1,,inactive,inactive,inactive,inactive,inactive,inactive,inactive,,,
CCCCCC(C)N (centres undefined),,inactive,inactive,inactive,,inactive,inactive,,,,
CCOc1ccccc1O[C@H](c1ccccc1)[C@H]1CNCCO1,,inactive,,inactive,,inactive,,,,22.4 µM (active),9.87
Cc1c(I)c(=O)n(-c2ccccc2)n1C,,inactive,inactive,inactive,,inactive,inactive,inactive,,,
CN1CCN(C(=O)C2CCCCC2)CC1,,inactive,,inactive,,inactive,inactive,inactive,,,
CC(=O)Nc1cccc(O)c1,,inactive,inactive,inactive,inactive,inactive,inactive,,,,
C[C@@H]1CCC[C@H](C)N1,,inactive,inactive,inactive,inactive,inactive,inactive,inactive,,,
CC(C(=O)O)c1ccc2c(c1)Cc1cccnc1O2 (centres undefined),,inactive,inactive,inactive,inactive,inactive,inactive,inactive,,,
Cc1cc(NC(=O)C2=C(O)c3ccccc3S(=O)(=O)N2C)no1,,inactive,inactive,inactive,inactive,inactive,inactive,inactive,,,
c1ccc2[nH]ccc2c1,,inactive,inactive,inactive,,inactive,inactive,inactive,,,
C=CCSCC1Nc2cc(Cl)c(S(N)(=O)=O)cc2S(=O)(=O)N1 (centres undefined),,inactive,inactive,inactive,inactive,inactive,inactive,inactive,,,
Cc1cc(-n2nc3ccc(Cl)cc3n2)c(O)c(C(C)(C)C)c1,,inactive,inactive,inactive,,inactive,inactive,inactive,,,
CC[N+](C)(CC)CCOC(=O)C1c2ccccc2Oc2ccccc21,,inactive,inactive,inactive,,inactive,4.36 µM (active),inactive,,,
CC(CSC(=O)c1ccccc1)C(=O)N1C[C@@H](Sc2ccccc2)C[C@H]1C(=O)O (some centres undefined),,inactive,inactive,inactive,inactive,inactive,inactive,inactive,,,
